Source: PubChem BioAssay
MCF10A rereplic – induces DNA re-replication in MCF 10a normal breast cells; hit rate 2.9% among 350,000; MCF 10A DNA re-replication, Hoechst nuclear intensity, 48 h; Potency, µM (top dose mostly 46.1 µM), most hits filed as activators; note: nearly all actives have a fitted effect of over 50% in size
RORg inh – ROR gamma (mouse) transcription inhibition; P51450; Drosophila S2 Gal4-RORgamma UAS-luciferase reporter, 20 h; Potency, µM (series often up to 53.6 µM), hits mostly inhibitors; hit rate 5.4% among 310,000; AID 2551; note: nearly all actives have a fitted effect of over 60% in size
Target sequence (P51450 whole entry, looked up, the tested form may be a part): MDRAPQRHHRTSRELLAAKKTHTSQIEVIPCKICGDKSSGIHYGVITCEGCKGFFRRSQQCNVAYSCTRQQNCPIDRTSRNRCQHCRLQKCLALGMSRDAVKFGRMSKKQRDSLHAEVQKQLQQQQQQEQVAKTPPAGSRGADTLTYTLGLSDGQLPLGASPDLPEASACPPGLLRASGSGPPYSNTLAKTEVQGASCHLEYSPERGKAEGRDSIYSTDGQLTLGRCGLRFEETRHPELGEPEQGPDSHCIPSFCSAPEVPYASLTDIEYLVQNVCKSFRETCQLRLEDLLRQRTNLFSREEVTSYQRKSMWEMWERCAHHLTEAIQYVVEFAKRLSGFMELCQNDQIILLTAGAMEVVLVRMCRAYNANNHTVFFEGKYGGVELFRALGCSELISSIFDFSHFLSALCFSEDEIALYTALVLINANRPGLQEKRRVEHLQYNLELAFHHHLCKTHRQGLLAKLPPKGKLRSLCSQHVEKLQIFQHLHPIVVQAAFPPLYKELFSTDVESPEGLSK
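Drosophila S2 cells stably expressing Gal4-DBD/mouse RORγ fusion under metallothionein promoter plus UAS-luciferase; compound 1 h, then 700 uM CuSO4 induction for 20 h at ambient temperature; inhibition read as reduced luminescence.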
VP16 counter – inhibits Gal4-VP16 luciferase reporter, ROR gamma counter-screen; Drosophila S2 Gal4-VP16 UAS-luciferase, luminescence, 20 h; AID 2546; hit rate 3.5% among 310,000; Potency, µM (highest dose often 53.6 µM), most hits filed as inhibitors;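 note: Gal4-VP16 expression switched on by copper sulfate through the metallothionein promoter; nearly all actives have a fitted effect of over 50% in size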
IL1B secr inh – inhibitors of inflammasome signaling (IL-1 beta secretion) | hit rate 4.7% among 360,000 | activity change, % at 57.5 µM | THP-1 LPS/ATP IL-1B secretion, AlphaLISA, 16 h; stronger effect = lower value; in the data active = activity change below about -50%; inconclusive = mostly about -30% to -49%
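THP-1 cells pretreated 1 hr with compounds (up to 57.5 uM final), then stimulated with LPS (250 ng/mL final) plus ATP (1.25 mM final); secreted IL-1B measured by AlphaLISA after 16 hr, decreased signal indicating inhibition.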
SW480 rerep – induces DNA re-replication in SW480 colon adenocarcinoma cells; SW480 DNA re-replication, Hoechst DNA content imaging, 48 h; Potency, µM (top dose mostly 46.1 µM), most hits filed as activators; hit rate 1.8% among 340,000; AID 624297; note: nearly all actives have a fitted effect of over 55% in size
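Cells (250 per well) received 23 nL compound or DMSO by pin tool and were kept 48 hr at 37 C, 5% CO2. Nuclei were then stained with Hoechst for 40 min and scanned for DNA content.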
Each line names hits and unclear results; the compound was inactive in the other large screens. Compounds with a hit are over-represented: about 11% of the library has one in this group of screens. Unless noted, calls come from the whole dose curve; as a rule, active = well fitted curve in the direction sought with a large enough effect; inconclusive = small, poorly fitted or top-dose-only effect, or another doubt; inactive = no such curve, though single readings can be large; an effect the other way counts as inactive or inconclusive.

O=C(Nc1ccc(NC(=O)c2sc3ccccc3c2Cl)cc1Cl)c1ccco1	MCF10A rereplic inconclusive, RORg inh 10µM, VP16 counter inconclusive, SW480 rerep inconclusive
Cc1ccc(C(=O)CSc2nc3ccccc3o2)cc1	RORg inh inconclusive, VP16 counter inconclusive, IL1B secr inh -54
C=CCN(CC=C)S(=O)(=O)c1ccc(NC(=S)NC(=O)c2ccc(-c3ccccc3)cc2)cc1	RORg inh 1.4µM, VP16 counter 2.5µM
Cc1ccc(CNC(=O)[C@]2(C(F)(F)F)C[C@H](CCc3ccccc3)CCCO2)o1	none (no result: MCF10A rereplic, IL1B secr inh, SW480 rerep)
CCN(CC)c1nc2cc(C)ccc2cc1/C=C(\C#N)C(N)=O	IL1B secr inh -57.6
COc1ccc2[nH]c(=O)c(CN(Cc3nnnn3Cc3ccco3)C3CCCCC3)cc2c1	SW480 rerep inconclusive
O=C(Nc1ccon1)c1ccc(F)c(S(=O)(=O)N2CCCCC2)c1	none
O=C(Nc1ccc(F)cc1)Nc1ccc(S(=O)(=O)N2CCCC2)cc1	none (no result: RORg inh, VP16 counter)
CCCC(=O)N1CCN(c2nc(CC(C)C)c3c(c2C#N)CCC3)CC1	MCF10A rereplic inconclusive, IL1B secr inh -72
CCOC(=O)CC1(NC(=O)C2CCC(=O)N(Cc3ccccc3OC)C2)CCCCC1 (configuration not stated)	none
O=C(COC(=O)CNS(=O)(=O)c1ccc(Br)cc1Cl)NCCc1ccccc1	none
CC(C)(C)OC(=O)N1C=CCC1CN1C(=O)COCC1=O (configuration not stated)	none (no result: MCF10A rereplic, IL1B secr inh, SW480 rerep)
O/N=C/c1cn(-c2ccccc2)nc1-c1ccccc1	MCF10A rereplic inconclusive
Cc1ccc(NS(=O)(=O)c2cc(C(=O)Nc3cccc([N+](=O)[O-])c3)ccc2C)cc1	MCF10A rereplic inconclusive, RORg inh inconclusive, VP16 counter inconclusive, IL1B secr inh -80
Cc1ccc(N=C2NC(=O)CS2)cc1	none
Cn1cccc1C1CCCN1CC(=O)Nc1ccc(C(N)=O)cc1 (configuration not stated)	none (no result: RORg inh, VP16 counter)
O=C1CCCC=C1[C@@H](O)CCOCc1ccccc1	none (no result: MCF10A rereplic, IL1B secr inh, SW480 rerep)
COc1cccc(C(NC(C)=O)c2nc(-c3cccc(C(C)C)c3)cs2)c1 (configuration not stated)	none (no result: MCF10A rereplic, RORg inh, VP16 counter, SW480 rerep)
C=CCN=Cc1c(C)[nH]n(-c2ccccc2)c1=O	none
CCOC(=O)c1nn(-c2ccc(Cl)cc2)c2nnc(Cc3ccc(C)cc3)c(=O)n12	VP16 counter 22µM
COc1cc(/C=N/NC(N)=S)cc(Br)c1OCc1ccccc1F	MCF10A rereplic inconclusive, RORg inh 1µM, VP16 counter 4.5µM
Cn1ccnc1Sc1cc(NCCCO)c([N+](=O)[O-])c2nonc12	MCF10A rereplic 18µM, RORg inh 1.3µM, VP16 counter 11µM, IL1B secr inh -101
S=C(N/N=C/c1ccccc1Cl)Nc1ccccc1	RORg inh 0.71µM, SW480 rerep inconclusive
CC1(C)CC(=O)N(Cc2ccccc2)C(=O)C1	SW480 rerep 9.2µM
COc1ccc(C2C(C(=O)c3ccccc3)=C(C)Nc3nc4ccccc4n32)cc1OC (configuration not stated)	none
CCC(CC)C(=O)NCc1ccc2c(c1)cc(C)n2C	none
O=C1c2cccc3cccc(c23)C(=O)N1CCN1CCN(C(=S)Nc2ccc(F)cc2)CC1	none (no result: MCF10A rereplic, IL1B secr inh, SW480 rerep)
Cc1ccc(C(=O)NC(=S)Nc2ccc(Oc3ccc(Cl)cc3)cc2)cc1	RORg inh 0.89µM, VP16 counter inconclusive
O=C(CS(=O)c1ccc(C(F)(F)F)cc1[N+](=O)[O-])Oc1ccccc1 (configuration not stated)	MCF10A rereplic 7.3µM, IL1B secr inh -114, SW480 rerep inconclusive
CN(C(=O)c1ccccc1Br)C1CCS(=O)(=O)C1 (configuration not stated)	none (no result: RORg inh, VP16 counter)
CC(C)(C)N1C(=O)c2ccccc2NC(=O)C1C(=O)Nc1ccc2c(c1)OCCO2 (configuration not stated)	none (no result: MCF10A rereplic, RORg inh, VP16 counter, SW480 rerep)
COc1ccc(-c2cc3nc(NCC4CCCCC4)n(C)c(=O)c3s2)cc1OC	none (no result: MCF10A rereplic, RORg inh, VP16 counter, SW480 rerep)
CCN(CC)CCN(C)C(c1cc2ccccc2o1)c1nnnn1C(C)(C)C (configuration not stated)	none (no result: MCF10A rereplic, RORg inh, VP16 counter, SW480 rerep)
Cc1ccc(C(=O)NCC(=O)OC(C)C(=O)NC2CCCc3ccccc32)cc1 (configuration not stated)	none (no result: RORg inh, VP16 counter)
COc1ccc(/C=C(\NC(=O)c2ccccc2)C(=O)N/N=C/c2sccc2C)cc1	MCF10A rereplic inconclusive, RORg inh 11µM, VP16 counter 22µM
CN(C)/C=C\C(=C/C(=O)C(F)(F)F)Nc1ccccc1Oc1ccccc1	MCF10A rereplic inconclusive, IL1B secr inh -98, SW480 rerep inconclusive
NCC(O)COCCC12CC3CC(CC(C3)C1)C2 (configuration not stated)	none
Cc1nc(NC(=O)c2ccc(Cl)cc2)sc1Cc1ccc2c(c1)OCO2	MCF10A rereplic 2.9µM, RORg inh inconclusive, VP16 counter inconclusive, SW480 rerep 5.8µM
C=CCNC(=S)NN=C1CCCCCCC1	RORg inh 0.35µM, VP16 counter 4.5µM
Cn1c(=N)c(S(=O)(=O)c2ccc(F)cc2)cc2c(=O)n3ccccc3nc21	SW480 rerep inconclusive
S=C(N/N=C/c1cccs1)NC1CC2CCC1C2 (configuration not stated)	MCF10A rereplic inconclusive, RORg inh 0.79µM, VP16 counter 3.2µM (no result: IL1B secr inh)
